# Experimental data from PubChem BioAssay.
# Unmarked numbers belong to inactive results. Some of the results follow. Activity calls are given as the source filed them.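 Rule for the calls, unless noted: active = inhibition above the hit cutoff set in the earlier primary screen (cut at about 27% in these data); inactive = the rest.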
# How the values were obtained:
# [1] = biological target: Protein phosphatase methylesterase 1 (Homo sapiens) (UniProt Q9Y570); assay: PME-1 inhibitor activity retest, confirmation, biochemical, fluorescence polarization, FP-Rh probe, triplicate (AID 2171); settings: recombinant PME-1, FP-Rh probe fluorescence polarization; at 5.9 µM; stronger effect = higher value;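 note: 0% = enzyme with DMSO and 100% = wells lacking PME-1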
# Sequence of Protein phosphatase methylesterase 1 (Homo sapiens) (Q9Y570 whole entry, looked up, the tested form may be a part): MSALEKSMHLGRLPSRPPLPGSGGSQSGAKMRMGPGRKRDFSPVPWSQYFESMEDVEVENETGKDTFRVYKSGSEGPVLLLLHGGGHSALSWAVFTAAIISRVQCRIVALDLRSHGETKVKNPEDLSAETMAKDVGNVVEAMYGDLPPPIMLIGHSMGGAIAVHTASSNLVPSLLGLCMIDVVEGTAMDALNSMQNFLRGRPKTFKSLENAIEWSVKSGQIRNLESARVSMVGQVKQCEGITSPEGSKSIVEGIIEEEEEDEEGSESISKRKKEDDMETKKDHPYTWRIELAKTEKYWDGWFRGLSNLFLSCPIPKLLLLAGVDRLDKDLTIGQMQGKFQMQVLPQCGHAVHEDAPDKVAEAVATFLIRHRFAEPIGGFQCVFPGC
# [2] = biological target: Nuclear receptor coactivator 1 (Homo sapiens) (UniProt Q15788); assay: SRC1 coactivator transcriptional activity inhibitors, confirmation, cell-based, luminescence, quadruplicate (AID 588820;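 active = mean inhibition above 46.68%, the untreated control wells mean plus 3 SD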;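 note: 0% = DMSO wells and 100% = gossypol 36 µM treated wells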); settings: HEK293 GAL4-SRC1 luciferase reporter, at 3.6 µM, stronger effect = higher value
# Sequence of Nuclear receptor coactivator 1 (Homo sapiens) (Q15788 whole entry, looked up, the tested form may be a part): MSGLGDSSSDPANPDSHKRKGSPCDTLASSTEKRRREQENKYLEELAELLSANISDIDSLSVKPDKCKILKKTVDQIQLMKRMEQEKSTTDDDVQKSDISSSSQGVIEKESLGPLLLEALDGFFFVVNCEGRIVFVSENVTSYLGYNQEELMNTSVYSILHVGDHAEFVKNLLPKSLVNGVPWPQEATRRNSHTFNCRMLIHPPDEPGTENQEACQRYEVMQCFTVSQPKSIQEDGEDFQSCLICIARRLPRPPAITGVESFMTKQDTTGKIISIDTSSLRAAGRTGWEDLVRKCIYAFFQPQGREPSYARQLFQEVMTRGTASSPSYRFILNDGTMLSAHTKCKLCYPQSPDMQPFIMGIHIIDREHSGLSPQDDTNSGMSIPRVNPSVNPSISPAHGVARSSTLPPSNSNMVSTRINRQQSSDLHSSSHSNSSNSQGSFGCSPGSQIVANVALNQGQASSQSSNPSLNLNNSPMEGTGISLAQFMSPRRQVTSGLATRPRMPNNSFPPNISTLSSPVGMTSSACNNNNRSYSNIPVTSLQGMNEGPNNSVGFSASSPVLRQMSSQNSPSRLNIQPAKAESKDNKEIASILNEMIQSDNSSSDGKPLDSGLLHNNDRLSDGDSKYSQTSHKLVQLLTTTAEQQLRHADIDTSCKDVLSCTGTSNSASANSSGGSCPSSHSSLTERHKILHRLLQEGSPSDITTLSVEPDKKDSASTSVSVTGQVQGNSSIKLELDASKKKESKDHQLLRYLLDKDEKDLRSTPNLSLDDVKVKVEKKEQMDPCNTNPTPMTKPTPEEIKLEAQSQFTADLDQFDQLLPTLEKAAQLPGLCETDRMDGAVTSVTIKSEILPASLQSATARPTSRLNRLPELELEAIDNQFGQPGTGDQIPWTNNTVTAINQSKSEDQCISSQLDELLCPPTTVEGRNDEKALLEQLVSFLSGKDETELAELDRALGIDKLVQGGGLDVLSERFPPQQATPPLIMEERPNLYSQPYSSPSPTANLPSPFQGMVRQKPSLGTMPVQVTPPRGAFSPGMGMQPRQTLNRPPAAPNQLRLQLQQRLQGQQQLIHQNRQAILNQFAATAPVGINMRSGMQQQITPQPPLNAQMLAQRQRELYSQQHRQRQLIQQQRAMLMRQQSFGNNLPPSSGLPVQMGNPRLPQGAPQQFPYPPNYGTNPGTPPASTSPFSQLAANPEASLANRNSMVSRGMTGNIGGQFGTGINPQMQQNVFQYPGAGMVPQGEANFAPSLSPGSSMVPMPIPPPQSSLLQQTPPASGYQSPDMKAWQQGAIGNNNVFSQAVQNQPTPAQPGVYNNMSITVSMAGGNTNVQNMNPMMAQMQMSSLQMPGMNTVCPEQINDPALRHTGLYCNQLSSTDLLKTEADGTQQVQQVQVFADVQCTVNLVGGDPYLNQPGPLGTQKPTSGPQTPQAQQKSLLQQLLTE
# [3] = VP16 transactivation inhibitors, counter-screen for SRC1 inhibitor project, cell-based, luminescence, high throughput (AID 588824; in the data active = inhibition above about 25%); settings: cell-based VP16 transactivation luciferase luminescence; at 3.6 µM; stronger effect = higher value
# [4] = biological target: Platelet-activating factor acetylhydrolase (Homo sapiens) (UniProt Q13093); assay: pPAFAH (PLA2G7) enzyme inhibitors, confirmation, biochemical, fluorescence polarization, human (AID 463230;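 active = mean inhibition of the triplicate above the hit cutoff set for the earlier primary screen, cut at about 25% in these data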;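 note: 0% = enzyme with DMSO and 100% = wells lacking pPAFAH enzyme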); settings: recombinant pPAFAH, FP-Rh probe fluorescence polarization; at 3.39 µM; stronger effect = higher value
# Sequence of Platelet-activating factor acetylhydrolase (Homo sapiens) (Q13093 whole entry, looked up, the tested form may be a part): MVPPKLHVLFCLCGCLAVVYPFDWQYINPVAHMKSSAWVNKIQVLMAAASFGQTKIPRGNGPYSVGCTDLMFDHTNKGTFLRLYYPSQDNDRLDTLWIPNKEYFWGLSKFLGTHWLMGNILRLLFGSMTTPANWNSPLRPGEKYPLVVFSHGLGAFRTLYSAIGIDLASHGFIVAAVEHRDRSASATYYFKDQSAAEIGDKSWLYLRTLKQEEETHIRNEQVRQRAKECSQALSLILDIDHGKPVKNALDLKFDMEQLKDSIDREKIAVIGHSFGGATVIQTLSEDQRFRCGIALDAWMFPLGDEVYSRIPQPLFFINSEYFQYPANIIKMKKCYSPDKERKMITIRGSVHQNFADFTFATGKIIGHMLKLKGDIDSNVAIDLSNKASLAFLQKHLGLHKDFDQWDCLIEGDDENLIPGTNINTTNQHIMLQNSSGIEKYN
# [5] = biological target: Nuclear receptor coactivator 3 (Homo sapiens) (UniProt Q9Y6Q9); assay: SRC3 coactivator transcriptional activity inhibitors, confirmation, cell-based, luminescence, quadruplicate (AID 588792;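 active = mean inhibition over 43.08%, the solvent-only control mean plus 3 SD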;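 note: 0% = DMSO treated cells and 100% = gossypol at 36 µM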); settings: HEK293 GAL4-SRC3 luciferase reporter, at 3.6 µM, stronger effect = higher value
# Sequence of Nuclear receptor coactivator 3 (Homo sapiens) (Q9Y6Q9 whole entry, looked up, the tested form may be a part): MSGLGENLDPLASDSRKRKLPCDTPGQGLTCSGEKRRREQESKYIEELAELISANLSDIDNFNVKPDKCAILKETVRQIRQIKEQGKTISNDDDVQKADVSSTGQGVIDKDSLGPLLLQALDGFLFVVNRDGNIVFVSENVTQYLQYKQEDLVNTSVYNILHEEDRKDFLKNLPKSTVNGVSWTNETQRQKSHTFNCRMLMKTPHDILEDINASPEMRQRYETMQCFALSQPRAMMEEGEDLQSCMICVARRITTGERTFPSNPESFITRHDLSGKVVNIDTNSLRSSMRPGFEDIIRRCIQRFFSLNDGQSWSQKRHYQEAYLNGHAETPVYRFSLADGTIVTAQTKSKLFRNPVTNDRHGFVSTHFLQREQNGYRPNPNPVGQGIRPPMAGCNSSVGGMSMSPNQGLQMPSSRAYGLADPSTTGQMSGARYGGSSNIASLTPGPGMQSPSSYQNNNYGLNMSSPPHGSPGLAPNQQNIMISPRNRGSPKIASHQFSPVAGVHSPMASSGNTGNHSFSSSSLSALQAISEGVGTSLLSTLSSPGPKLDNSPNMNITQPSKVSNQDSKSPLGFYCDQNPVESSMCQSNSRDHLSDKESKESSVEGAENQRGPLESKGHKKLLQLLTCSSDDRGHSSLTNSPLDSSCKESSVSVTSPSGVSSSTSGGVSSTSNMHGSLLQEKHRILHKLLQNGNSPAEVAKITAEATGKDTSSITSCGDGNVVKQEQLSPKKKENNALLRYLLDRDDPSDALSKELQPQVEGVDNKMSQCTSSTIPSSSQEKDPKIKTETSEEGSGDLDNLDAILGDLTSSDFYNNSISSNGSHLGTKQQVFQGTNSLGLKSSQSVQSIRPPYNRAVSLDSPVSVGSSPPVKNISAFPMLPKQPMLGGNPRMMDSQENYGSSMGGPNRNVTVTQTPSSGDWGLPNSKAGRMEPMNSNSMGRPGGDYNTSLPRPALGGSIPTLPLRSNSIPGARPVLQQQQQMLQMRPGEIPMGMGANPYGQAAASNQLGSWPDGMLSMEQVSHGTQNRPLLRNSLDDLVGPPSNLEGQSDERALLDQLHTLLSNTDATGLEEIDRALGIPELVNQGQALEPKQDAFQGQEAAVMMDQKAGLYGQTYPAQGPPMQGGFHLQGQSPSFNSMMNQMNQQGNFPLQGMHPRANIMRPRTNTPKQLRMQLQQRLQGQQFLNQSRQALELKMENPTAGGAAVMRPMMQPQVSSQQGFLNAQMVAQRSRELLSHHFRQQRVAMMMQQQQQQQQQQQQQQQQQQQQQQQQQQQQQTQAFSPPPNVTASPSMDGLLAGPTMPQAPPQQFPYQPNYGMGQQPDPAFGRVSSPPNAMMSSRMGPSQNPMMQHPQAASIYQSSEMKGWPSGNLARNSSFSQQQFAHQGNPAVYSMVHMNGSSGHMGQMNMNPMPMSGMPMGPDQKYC
# [6] = system: transactivating tegument protein VP16 (Human herpesvirus 1), Gal4-VP16 luciferase reporter; assay: VP16 transactivation inhibitors, counter-screen for SRC3 inhibitor project, cell-based, luminescence, high throughput (AID 588794; in the data active = inhibition above about 30%); settings: mammalian cells, VP16-driven luciferase reporter luminescence; at 3.6 µM; stronger effect = higher value
# [7] = system: transactivating tegument protein VP16 (Human herpesvirus 1); assay: VP16 transactivation reporter inhibitors, counter-screen for SRC2 inhibitor project, cell-based, luminescence, single concentration (AID 652007; in the data active = inhibition above about 36%); settings: cell-based VP16 transactivation luciferase reporter, at 8.9 µM, stronger effect = higher value
# [8] = biological target: Nuclear receptor coactivator 2 (Homo sapiens) (UniProt Q15596); assay: SRC2 coactivator transcriptional activity inhibitors, confirmation, cell-based, luminescence, HEK293, triplicate (AID 652008;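 active = mean inhibition above 46.5%, the solvent-only control mean plus 3 SD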;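 note: 0% = DMSO-treated cells and 100% = Gossypol at 36 µM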); settings: HEK293 GAL4-SRC2 luciferase reporter, at 8.9 µM, stronger effect = higher value
# [9] = StAR promoter reporter inhibitors, counter-screen for LRH-1 inverse agonist project, cell-based, luminescence, high throughput (AID 651611; in the data active = inhibition above about 28%); settings: StAR promoter luciferase reporter counterscreen, at 3.6 µM, stronger effect = higher value
# [10] = biological target: Nuclear receptor subfamily 5 group A member 2 (Homo sapiens) (UniProt O00482); assay: LRH-1 (NR5A2) inverse agonists, retest, confirmation, cell-based, luminescence (AID 651613; in the data active = inhibition above about 42%;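 note: HEK293T cells co-transfected with LRH-1 and StAR promoter luciferase reporter; 0% = vehicle wells and 100% = parental cells lacking receptor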); settings: cell-based LRH-1 luciferase reporter, inverse agonism; at 3.6 µM; stronger effect = higher value
# Sequence of Nuclear receptor subfamily 5 group A member 2 (Homo sapiens) (O00482 whole entry, looked up): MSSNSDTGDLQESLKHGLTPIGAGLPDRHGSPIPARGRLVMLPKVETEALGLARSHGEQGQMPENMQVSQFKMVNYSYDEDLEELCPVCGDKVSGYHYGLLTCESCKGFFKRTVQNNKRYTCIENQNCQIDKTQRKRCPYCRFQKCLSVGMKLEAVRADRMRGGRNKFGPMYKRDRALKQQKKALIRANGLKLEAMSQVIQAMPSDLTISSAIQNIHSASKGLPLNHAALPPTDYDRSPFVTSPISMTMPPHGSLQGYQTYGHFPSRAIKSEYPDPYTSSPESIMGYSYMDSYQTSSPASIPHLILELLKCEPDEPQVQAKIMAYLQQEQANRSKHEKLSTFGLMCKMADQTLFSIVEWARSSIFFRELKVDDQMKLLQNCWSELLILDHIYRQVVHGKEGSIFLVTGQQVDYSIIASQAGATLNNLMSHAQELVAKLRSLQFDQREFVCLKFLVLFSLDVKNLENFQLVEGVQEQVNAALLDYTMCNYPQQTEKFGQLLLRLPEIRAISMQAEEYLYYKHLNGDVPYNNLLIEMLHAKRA
# [11] = biological target: Steroidogenic factor 1 (Homo sapiens) (UniProt Q13285); assay: SF1 (NR5A1) inverse agonists, counter-screen for LRH-1 inverse agonist project, cell-based, luminescence, high throughput (AID 651614; in the data active = inhibition above about 44%;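 note: cells cotransfected with StAR promoter reporter and SF1 expression vector; 0% = vehicle on cells with receptor and 100% = vehicle on cells lacking receptor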); settings: cell-based SF1 luciferase reporter, at 3.6 µM, stronger effect = higher value
# Sequence of Steroidogenic factor 1 (Homo sapiens) (Q13285 whole entry, looked up, the tested form may be a part): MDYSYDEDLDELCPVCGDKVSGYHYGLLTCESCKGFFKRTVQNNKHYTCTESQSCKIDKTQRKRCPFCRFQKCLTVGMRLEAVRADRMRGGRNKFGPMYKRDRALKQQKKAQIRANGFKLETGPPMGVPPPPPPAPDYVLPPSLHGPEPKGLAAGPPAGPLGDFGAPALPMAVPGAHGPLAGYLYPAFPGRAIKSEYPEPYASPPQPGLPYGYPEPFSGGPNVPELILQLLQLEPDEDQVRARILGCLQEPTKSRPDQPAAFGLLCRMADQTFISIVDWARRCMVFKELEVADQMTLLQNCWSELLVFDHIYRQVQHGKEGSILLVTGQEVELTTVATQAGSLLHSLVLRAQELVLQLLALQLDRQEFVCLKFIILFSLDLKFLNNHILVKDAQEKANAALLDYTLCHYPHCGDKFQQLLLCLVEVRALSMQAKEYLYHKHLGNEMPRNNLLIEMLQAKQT
# [12] = VP16 transactivation reporter inhibitors, counter-screen for LRH-1 inverse agonist project, cell-based, luminescence, high throughput (AID 651615; in the data active = inhibition above about 33%); settings: Gal4-VP16 luciferase reporter cells, at 3.6 µM, stronger effect = higher value
# [13] = biological target: Glutathione S-transferase omega-1 (Homo sapiens) (UniProt P78417); assay: GSTO1 inhibitor hit confirmation, counter-screen for RBBP9 inhibitor project, biochemical, fluorescence polarization, triplicate (AID 2176;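 active = inhibition above the primary screen's cutoff, its mean inhibition plus 3 SD, cut at about 35% in these data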;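 note: loss of polarization as inhibitors block binding of rhodamine sulfonate ester activity probe; 0% = GSTO1 with DMSO and 100% = wells lacking GSTO1 enzyme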); settings: recombinant GSTO1, probe fluorescence polarization; at 5.96 µM; stronger effect = higher value
# Sequence of Glutathione S-transferase omega-1 (Homo sapiens) (P78417 whole entry, looked up): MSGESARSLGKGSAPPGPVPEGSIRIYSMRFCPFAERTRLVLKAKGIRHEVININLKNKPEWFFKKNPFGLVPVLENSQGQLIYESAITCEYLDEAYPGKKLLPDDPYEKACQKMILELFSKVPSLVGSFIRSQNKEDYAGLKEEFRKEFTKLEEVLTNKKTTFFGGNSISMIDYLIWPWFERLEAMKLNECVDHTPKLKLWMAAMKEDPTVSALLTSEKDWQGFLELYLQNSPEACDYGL
# [14] = biological target: Protein-arginine deiminase type-4 (Homo sapiens) (UniProt Q9UM07); assay: human PAD4 inhibitors, confirmation, biochemical, fluorescence polarization (AID 488796;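 active = mean inhibition across replicates above the hit cutoff set by the earlier primary screen, cut at about 15% in these data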;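 note: inhibitors block active-site labeling by the probe so polarization falls; 0% = PAD4 with probe and DMSO and 100% = probe without PAD4 enzyme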); settings: recombinant PAD4, RCA probe fluorescence polarization; at 6.36 µM; stronger effect = higher value
smiles,measurement,setting,value
CNc1ccc2nc3ccccc3[n+](C)c2c1,inhibition,[1],61.7% (active)
same,inhibition,[2],-4.23%
same,inhibition,[3],3.25%
NCCc1ccc(S(=O)(=O)F)cc1,inhibition,[4],71.9% (active)
CCCNC(=O)N1[C@H]2CC[C@@H]1C(C(=O)OC)=C(c1ccc(OC(F)(F)F)cc1)C2,inhibition,[5],14.2%
same,inhibition,[6],-7.81%
CC(=O)c1ccc2c(c1)C1C(Cl)C(Sc3ccccc3[N+](=O)[O-])CC1C(C(=O)O)N2 (stereo unspecified),inhibition,[1],25.9%
CC1=CC2/C=C(\C)CCC(O)C(O)/C=C/C(=O)C23C(=O)NC(CC(C)C)C3C1C (stereo unspecified),inhibition,[5],36%
same,inhibition,[6],54.8% (active)
C[C@H]1CCC/C=C/C2C[C@H](O)CC2[C@H](O)/C=C/C(=O)O1 (stereo partly specified),inhibition,[5],69.2% (active)
same,inhibition,[6],80.2% (active)
Cc1nn(-c2ccccc2)c(C)c1NC(=O)COC(=O)Cc1ccccc1,inhibition,[4],43.1% (active)
NC(Cc1cc(O)c(O)cc1O)C(=O)O (stereo unspecified),inhibition,[1],69.4% (active)
CCC(=O)c1cn(Cc2ccccc2C#N)c2ccccc12,inhibition,[1],19.9%
O=P(Oc1ccccc1)(Oc1ccccc1)C(O)c1ccc(Cl)cc1 (stereo unspecified),inhibition,[1],59.3% (active)
COc1ccc(OC(=O)N(C)C)c(CN(C)C)c1,inhibition,[5],5.12%
same,inhibition,[6],-6.66%
CCCCNS(=O)(=O)c1ccc(OCC(=O)N2CCN(Cc3ccc4c(c3)OCO4)CC2)cc1,inhibition,[5],10.7%
same,inhibition,[6],26.6%
Cc1ccccc1NP(=O)(Oc1ccccc1F)Oc1ccccc1F,inhibition,[1],43.5% (active)
CC/C(=N\Nc1ccccc1)c1c(O)[nH]c(=O)[nH]c1=O,inhibition,[5],14.7%
same,inhibition,[6],20.4%
O=C1C(=O)c2ccccc2-c2ccccc21,inhibition,[1],42.8% (active)
same,inhibition,[5],97.1% (active)
same,inhibition,[6],95.2% (active)
same,inhibition,[2],95.1% (active)
same,inhibition,[3],93.5% (active)
same,inhibition,[7],96.5% (active)
same,inhibition,[8],98.8% (active)
Cn1ncnc2c(=O)n(C)c(=O)nc1-2,inhibition,[1],43.2% (active)
same,inhibition,[9],76.9% (active)
same,inhibition,[10],92.6% (active)
same,inhibition,[11],84.3% (active)
same,inhibition,[12],87.6% (active)
O=P(Oc1ccccc1)(Oc1ccccc1)C(O)c1ccccc1 (stereo unspecified),inhibition,[1],78.1% (active)
CC(=O)c1ccc2c(c1)C1C(Cl)C(Sc3ccccc3[N+](=O)[O-])CC1C(c1ccccc1)N2 (stereo unspecified),inhibition,[1],23.8%
Cc1nc2c(=O)n(C)c(=O)nc-2n(C)n1,inhibition,[1],33% (active)
same,inhibition,[9],78.3% (active)
same,inhibition,[10],94.5% (active)
same,inhibition,[11],83.4% (active)
same,inhibition,[12],90.8% (active)
same,inhibition,[7],62.6% (active)
same,inhibition,[8],77.8% (active)
O=c1[nH]c(=O)n(CCC2=CCCCC2)c(O)c1C=NC1CCN(Cc2ccccc2)CC1,inhibition,[5],-0.53%
same,inhibition,[6],36.4% (active)
O=C1CC(=O)N(Cc2ccccc2)C(=O)N1CCCCCCN1C(=O)CC(=O)N(Cc2ccccc2)C1=O,inhibition,[4],4.95%
CCNc1nc2[nH]c(=O)c3c(c2s1)OC(N)=C(C#N)C3c1cccs1 (stereo unspecified),inhibition,[13],7.87%
CN1/C(=C\C=C\C2=[N+](C)c3ccc4ccccc4c3C2(C)C)C(C)(C)c2ccccc21,inhibition,[1],79.1% (active)
O=c1c2ccccc2nc(/C=C/c2ccc(O)c(O)c2)n1-c1ccccc1,inhibition,[1],-7.92%
COc1ccc(C(O)P(=O)(Oc2ccccc2)Oc2ccccc2)cc1 (stereo unspecified),inhibition,[1],42.8% (active)
COc1ccccc1C1=NCc2nnc(CSC)n2-c2ccc(Cl)cc21,inhibition,[14],12.9%
NP(=O)(OCC(F)(F)F)Oc1ccc(Cl)cc1 (stereo unspecified),inhibition,[1],30.6% (active)
O=c1[nH]c(=S)[nH]c(O)c1N=Nc1ccc(S(=O)(=O)N2CCc3ccccc32)cc1,inhibition,[1],46% (active)
same,inhibition,[9],35% (active)
same,inhibition,[10],49.8% (active)
same,inhibition,[11],47.9% (active)
same,inhibition,[12],7.96%
CSCCC(c1nnnn1Cc1ccccc1)N1CCC(n2c(=O)[nH]c3ccccc32)CC1 (stereo unspecified),inhibition,[5],52.8% (active)
same,inhibition,[6],46.3% (active)
same,inhibition,[2],36.4%
same,inhibition,[3],44.5% (active)
CC1=CC2OC3CC4OC(=O)C=CC=CC(=O)OCCC(C)C(O)C(=O)OCC2(CC1O)C4(C)C31CO1 (stereo unspecified),inhibition,[5],98% (active)
same,inhibition,[6],96.8% (active)
same,inhibition,[2],96.8% (active)
same,inhibition,[3],95.6% (active)
COc1cc2c(cc1O)C[C@H]1NCCc3cc4c(c-2c31)OCO4,inhibition,[5],32.3%
same,inhibition,[6],33.2% (active)
same,inhibition,[2],22.1%
same,inhibition,[3],40.2% (active)
CNC(=O)c1cccn(Cc2cccc(C(F)(F)F)c2)c1=O,inhibition,[5],19.5%
same,inhibition,[6],-23.9%
same,inhibition,[2],-26.7%
same,inhibition,[3],-25.9%
Cc1ccc(C[n+]2c(-c3ccc(C)cc3)cc(-c3ccc(C)cc3)cc2-c2ccc(C)cc2)cc1,inhibition,[5],91.3% (active)
same,inhibition,[6],87.9% (active)
same,inhibition,[2],44.1%
same,inhibition,[3],84.7% (active)
CNC(=O)c1cccn(Cc2cc(C(F)(F)F)cc(C(F)(F)F)c2)c1=O,inhibition,[5],28.4%
same,inhibition,[6],11%
same,inhibition,[2],10.9%
same,inhibition,[3],3.5%
